In general, AC50 refers to the midpoint of the concentration-response curve, whichever way the signal moves.

SMILES strings stand for the structures. Calls of active or inactive are those of the source. How the source made its calls: active means hit-call score of the fitted dose curve at least 0.9, where 1 is the maximum; inactive means score below 0.9.

Read-out in this assay: Paternally Expressed 10 (PEG10), PEG10 (gene 23089)
Put plainly: LTEA_HepaRG_PEG10: Life Technologies and Expression Analysis (LTEA) Assay for Paternally Expressed 10 (PEG10) using HepaRG (AID 2283520).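 On AC50: PEG10 transcript by qRT-PCR normalised to ACTB GAPDH and POLR2A.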 The following applies: mRNA level, 48 h; actives raise or lower the signal. How it is done:
LTEA_HepaRG is a cell based, multiplexed-readout assay that uses HepaRG, a human liver cell line, with measurements taken at 48 hours after chemical dosing on a 96-well plate.LTEA_HepaRG_PEG10 is one of 102 assay component(s) measured in the LTEA HepaRG cell culture assay. It is a marker of Cell proliferation, survival, death.Data from the assay component LTEA_HepaRG_PEG10 was analyzed into 1 endpoint. This assay endpoint, LTEA_HepaRG_PEG10, was analyzed with bidirectional fitting relative to DMSO as the negative control and baseline of activity. Using a type of inducible reporter, measures of mRNA induction for gain or loss-of-signal activity can be used to understand regulation of transcription factor activity. To generalize the intended target to other relatable targets, this assay endpoint is annotated to the dna binding intended target family, where the subfamily is xenobiotic metabolism.
A total of 1060 chemcials from the ToxCast library were tested in eight-point concentration-response experiments. Cell culture and cytotoxicity assays were conducted at Thermo Fisher Scientific's Custom Services facility (Madison, WI). A single lot of human HepaRG cells (Thermo Fisher Scientific, Frederick, MD) was used for the cell culture experiments. 96-well format collagen type I coated plates of human HepaRG cells were prepared using established methods. Briefly, cryopreserved HepaRG cells were thawed, plated at a density of approximately 100,000 cells/well in HepaRG Thaw, Plate, and General Purpose media (HPRG770, Thermo Fisher Scientific), and incubated for 48 hours. 0.5% DMSO was selected as vehicle control to balance the requisite need of DMSO in HepaRG cultures to maintain differentiation (for example, baseline metabolism, proportions of hepatocytes vs. cholangiocytes), while enabling further hepatic receptor pathway activation (for example, PXR and CAR) in response to chemical exposure. 48 hours after plating, the culture medium was replaced with HepaRG Serum-Free Incudtion Media. Cells were exposed to each test chemical in duplicate and maintained in CO2 incubators for another 48 hours. Chemical plates were thawed to room temperature and 200x concentrations of treatment groups were prepared. 8-point conentration-reponse curves were made with the highest exposure at 100 uM, followed by half-log dilutions, all in 0.5% DMSO. Each test plate contained variouse controls, induction positive controls (1mM phenobarbital), cytotoxicity positive controls ([…] aflatoxin B1), vehicle controls (0.5% DMSO), and total lysis controls (0.5% DMSO). Cell morphology images were taken using an Essen IncuCyte FLR automated microscope, with six 96-well plates imaged in about 24 minutes. Images were captured and exported and JPEG files. Spent culture media was transfered to black-well plates for the LDH assay, and remaining media was sorted at -80 C for later use. Cells were treated with RLT buffer and frozen until shipped for gene expression analysis. Total RNA was isolated from the cell suspension in 75 uL of Buffer RLT (Qiagen, Germantown, MD 20874) by Quintiles/Expression Analysis (Durham, NC) using a custom isolation procedure. Total RNA from each plate well was transferred to a preamplification plate. Fluidigm's 96.96 Dynamic ArrayTM (Fluidigm, Amsterdam, the Netherlands) technology was used for gene expression analyses by quantitative reverse transcription polymerase chain reaction (qRT-PCR, performed by Quintiles/Expression Analysis, Durham, NC)89. Standard TaqManTM Assays (Applied Biosystems/ThermoFisher Scientific, Foster City, CA) were used to assess the expression of 93 genes selected based on their selectivity and sensitivity to important hepatic receptors known to be modulated by environmental chemicals; importance in human hepatocyte functionality; and hepatotoxicity. […]
For the molecule `C[C@]12CCC(=O)C[C@@H]1CC[C@@H]1[C@@H]2CC[C@]2(C)[C@@H](O)CC[C@@H]12`, the AC50 was 50 µM (active). On to `NC(=O)O`, for which the result was inactive. For `COc1cc(-c2ccc(N)c(OC)c2)ccc1N`, the AC50 was 50 µM (active). In the case of `CCC(C)(C)c1ccc(O)c(C(C)(C)CC)c1`, the call was inactive.

Consider `O=C1C2(Cl)C3(Cl)C4(Cl)C(Cl)(Cl)C5(Cl)C3(Cl)C1(Cl)C5(Cl)C24Cl` (stereo unspecified), for which the AC50 was 93.4 µM (active).

Take `CCOP(=S)(OCC)Oc1nc(Cl)c(Cl)cc1Cl`: the outcome was inactive. As for `O=C(O)C(F)(F)C(F)(F)C(F)(F)C(F)(F)C(F)(F)C(F)(F)F`, the molecule was called inactive. As for `CC(C)(c1ccccc1)c1ccc(O)c(C(C)(C)c2ccccc2)c1`, the outcome was inactive. Turning to `CC12CC1(C)C(=O)N(c1cc(Cl)cc(Cl)c1)C2=O` (stereo unspecified), the AC50 is 10.3 µM (active).

In the case of `C=CC(=O)OCCCCCC(C)C`, the molecule was called inactive.

On to `Cc1ccccc1N`, for which the molecule was classed as inactive.

As to `ClC1(Cl)C2(Cl)C3(Cl)C4(Cl)C(Cl)(Cl)C5(Cl)C3(Cl)C1(Cl)C5(Cl)C24Cl` (stereo unspecified), the result was inactive. Regarding `CC(C)(C)c1cc(O)ccc1O`, the molecule was called inactive. The same measure, in the same setting: the same measure for `Oc1cccc2cccnc12`: “inactive”; for `O=C(O)C(Cl)(Cl)Cl`: “inactive”. The same measure, in the same setting: the result for `O=c1[nH]c(=O)[nH]c(=O)[nH]1` reads “inactive”; that for `CC(C)(C)CC(C)(C)c1ccc(O)cc1`, “inactive”; that for `O=C(O)C(F)(F)C(F)(F)C(F)(F)C(F)(F)C(F)(F)C(F)(F)C(F)(F)C(F)(F)C(F)(F)C(F)(F)F`, “inactive”. Consider `CC(=O)[O][Hg][c]1ccccc1`, for which the AC50 was 50 µM (active). Still for that read-out and setting: the result for `CCN1CCC2(CC1)COc1cc3c(cc12)N(C(=O)c1ccc(-c2ccc(-c4nnc(C)o4)cc2C)cc1)CC3` reads 15.6 µM (active); that for `O=[N+]([O-])c1ccc(O)c([N+](=O)[O-])c1`, 13.2 µM (active). Regarding `CCOP(=S)(OCC)SCSP(=S)(OCC)OCC`, the outcome was inactive. Turning to `O=C(Nc1ccc2[nH]ccc2c1)c1cc2cc(F)ccc2n1Cc1cccc(F)c1`, the AC50 was 50 µM (active). Turning to `CCCCCCCCc1ccc(O)cc1`, the outcome was inactive. The same measure, in the same setting: the result for `CN(C)N=O` reads “inactive”; that for `C=C(C)C(=O)[O][Sn]([CH2]CCC)([CH2]CCC)[CH2]CCC`, “inactive”. `CCC(=O)C(CC(C)N(C)C)(c1ccccc1)c1ccccc1` (stereo unspecified): the AC50 was 26.3 µM (active). As to `ClCC(Cl)CCl`, the result was inactive. On the same count and under the same terms, the same measure for `CC(C)(OO)c1ccccc1`: “inactive”; for `Cn1sc(Cl)cc1=O`: “inactive”.

For `C[C@@H]1C[C@@H]([C@H](O)CC2CC(=O)NC(=O)C2)C(=O)[C@@H](C)C1`, the AC50 was 2.39 µM (active).

Source of the values: PubChem BioAssay (EPA / NIEHS).
